{"source": "PubChem BioAssay", "key": {"[1]": {"test": "hESC survival regulators, cell-based (AID 493140; call rule not given here;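 on all read-outs here: cells exposed to compounds for four days before counting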)", "conditions": "human embryonic stem cell survival screen; stronger effect = higher value"}, "[2]": {"test": "liver-stage malaria parasite growth inhibition, primary screen, cell-based, HepG2, luciferase luminescence, HepG2 viability (AID 624349);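 on all read-outs here: 100% = mean of DMSO negative control wells on the same plate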", "conditions": "P. berghei liver stage in HepG2, luciferase luminescence, concentration not given here; parasite load remaining: stronger effect = lower value; viability: measured here: HepG2 viability without parasites"}, "[3]": {"test": "stimulators of nuclear beta-catenin in C2C12, primary screen, imaging, WNT3A-conditioned medium, mouse C2C12, NPC library (AID 1117326; in the data active means nuclear beta-catenin stimulation mostly above about 4.2%, no sharp cut-off; inactive means mostly below about 10%)", "conditions": "stronger effect = higher value"}, "[4]": {"test": "stimulators of insulin release from INS-1E, primary screen, cell-based, 5 mM glucose, NPC library (AID 1117329;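 active means compound raises insulin release from rat beta cells at 5 mM glucose, no numeric limit stated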)", "conditions": "rat INS-1E insulin secretion, at 10 µM, stronger effect = higher value"}, "[5]": {"test": "growth inhibition of GSK3B-pretreated HCT116 cells – cell-based, CellTiter-Glo, 0.2 to 20 µM (AID 1117336;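 active means compounds lowering colon cancer cell viability after pretreatment blocking the GSK3B kinase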)", "conditions": "HCT116 viability after GSK3B inhibitor, at 20 µM, stronger effect = higher value"}, "[6]": {"test": "inhibition of endothelial tube formation, primary screen, imaging, VEGF stimulated, CD31 staining, tube area, NPC library (AID 1117340;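 active means compound that reduces growth-factor-driven endothelial tube area in a mixed cell culture, no cutoff stated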)", "conditions": "VEGF-stimulated ADSC/ECFC co-culture, at 10 µM, stronger effect = higher value"}, "[7]": {"test": "glucagon-like peptide 1 release enhancers, primary assay, NCI-H716 cell line, NPC library (AID 1117341;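 active means compound raises GLP1 secretion from the human gut endocrine cells, with no numeric limit stated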)", "conditions": "NCI-H716 cells, at 10 µM, stronger effect = higher value"}, "[8]": {"test": "HCT116 colon cancer cell growth inhibition, primary screen, CellTiter-Glo luminescence, NPC library (AID 1117342;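 active means compounds that lower survival of HCT116 colon cancer cells in the luminescence readout, no numeric limit stated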)", "conditions": "at 20 µM (top of the series)"}, "[9]": {"test": "CellTiter-Glo luminescent readout of SW480 viability loss, NPC library primary (AID 1117343;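 active means compounds that lower viability of the colon cancer cells in the luminescence readout, with no numeric limit stated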)", "conditions": "CellTiter-Glo luminescence; at 20 µM (top of the series) unless noted"}, "[10]": {"test": "decreased DLD-1 cellular survival, CellTiter-Glo luminescent readout, NPC compound collection, primary HTS (AID 1117346;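 active means compounds that lower survival of DLD-1 colon cancer cells in the luminescence readout, no cutoff given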)", "conditions": "DLD-1 viability, CellTiter-Glo luminescence; at 20 µM (top of the series)"}, "[11]": {"test": "differential killing of epithelial or mesenchymal cells, primary screen, imaging, PC-3E GFP, TEM4-18 mCherry, co-culture (AID 1345086;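 active means compounds killing one labelled cell type while sparing the other, by normalised counts and ratio limits, not self-fluorescent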;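 on all read-outs here: cells exposed to compound for 72 h before imaging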;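 on red/green cell ratio (normalised): normalised mesenchymal count divided by normalised epithelial count so high means epithelial killing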)", "conditions": "imaging cell counts, at 1 µM; for red/green cell ratio (normalised): actives lie on both sides, counts scaled to control wells, 1 = unselective"}, "[12]": {"test": "sensitizers of A549 cells to miR-34 induction, primary screen, imaging, A549 dox-inducible miR-34, nuclei and caspase counts (AID 1347080;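 active means compounds whose cell count with miR-34 switched on is under 0.7 times the count with it off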)", "conditions": "A549 miR-34 inducible, Hoechst nuclei count, 48 h"}, "[13]": {"test": "survival rescue of mitochondrial mutant cells in low glucose, primary screen, MELAS cybrids, Rieske KO mouse fibroblasts, CellTiter-Glo (AID 1508586;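 active means mean z-score across replicates of 1.96 or higher in either the MELAS or the Rieske mutant cell line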;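 further: z relative to plate mean and SD of compound and empty wells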)"}, "[14]": {"molecular_target": "NAD(+) hydrolase SARM1 (Homo sapiens) (UniProt Q6SZW1)", "sequence (Q6SZW1 whole entry, looked up)": "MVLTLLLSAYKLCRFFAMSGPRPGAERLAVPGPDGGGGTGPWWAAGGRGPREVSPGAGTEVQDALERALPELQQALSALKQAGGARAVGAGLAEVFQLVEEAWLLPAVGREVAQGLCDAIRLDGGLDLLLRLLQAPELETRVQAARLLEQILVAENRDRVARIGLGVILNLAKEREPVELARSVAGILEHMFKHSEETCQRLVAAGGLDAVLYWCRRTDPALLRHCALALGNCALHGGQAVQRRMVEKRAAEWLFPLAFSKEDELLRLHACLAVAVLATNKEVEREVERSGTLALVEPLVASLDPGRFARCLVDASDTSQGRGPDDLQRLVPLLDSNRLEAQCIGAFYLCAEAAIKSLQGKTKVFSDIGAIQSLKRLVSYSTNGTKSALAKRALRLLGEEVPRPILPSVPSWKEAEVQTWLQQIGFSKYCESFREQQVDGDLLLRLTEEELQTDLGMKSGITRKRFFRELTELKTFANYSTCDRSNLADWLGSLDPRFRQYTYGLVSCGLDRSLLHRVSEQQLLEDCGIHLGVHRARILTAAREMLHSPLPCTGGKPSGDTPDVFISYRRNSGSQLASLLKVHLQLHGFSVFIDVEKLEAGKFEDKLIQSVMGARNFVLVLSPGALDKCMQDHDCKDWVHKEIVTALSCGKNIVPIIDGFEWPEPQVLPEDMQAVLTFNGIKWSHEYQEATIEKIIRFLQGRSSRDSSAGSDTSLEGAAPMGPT", "test": "SARM1 TIR NADase inhibitors, cell lysate, NAD-Glo luminescence (AID 1508614;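 active means compound whose remaining NAD level is above about 45 nM, limit read from the data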)", "conditions": "SAM-TIR HEK293T lysate NADase, at 1 µM, stronger effect = higher value"}, "[15]": {"conditions": "measured here: epithelial PC-3E GFP cell survival"}, "[16]": {"conditions": "measured here: mesenchymal TEM4-18 mCherry cell survival"}, "[17]": {"conditions": "stronger effect = lower value, cell number ratio, induced over uninduced"}, "[18]": {"conditions": "measured here: relative caspase fold change +Dox/-Dox"}, "[19]": {"conditions": "measured here: total cells with miR-34 induction, stronger effect = lower value"}, "[20]": {"conditions": "measured here: total cells without miR-34 induction"}, "[21]": {"conditions": "MELAS cybrid survival, CellTiter-Glo 48 h, stronger effect = higher value"}, "[22]": {"conditions": "Rieske KO mouse fibroblast survival, CellTiter-Glo 72 h"}}, "note": "Where “and” joins values, the source holds several entries; their conditions need not be identical. Equal values may be shown once. Calls of active or inactive are those of the source. Unless noted, no stated cut-off is given here; in the data, active means parasite load remaining mostly below about 12% (no sharp cut-off); inactive means mostly above about 10%."}
{"smiles": "O=C(Nc1ccccc1)OCC(CN1CCCCC1)OC(=O)Nc1ccccc1", "note": "(centres undefined)", "values": [{"measurement": "survival", "setting": "[1]", "result": "16 (inactive)"}, {"measurement": "parasite load remaining", "setting": "[2]", "result": "59.3% (inactive) and 41.7% (inactive) and 36.2% (inactive)"}, {"measurement": "viability", "setting": "[2]", "result": "79.1% and 91.5% and 107%"}, {"measurement": "nuclear beta-catenin stimulation", "setting": "[3]; at 10 µM", "result": "-0.9% (inactive)"}, {"measurement": "nuclear beta-catenin stimulation", "setting": "[3]; stimulation, at 2 µM", "result": -0.9, "unit": "%"}, {"measurement": "insulin secretion stimulation", "setting": "[4]", "result": "14.9% (inactive)"}, {"measurement": "viability decrease", "setting": "[5]", "result": "36.4% (inactive)"}, {"measurement": "tube area decrease", "setting": "[6]", "result": "1.6% (inactive)"}, {"measurement": "GLP1 secretion stimulation", "setting": "[7]", "result": "-0.5% (inactive)"}, {"measurement": "inhibition of viability", "setting": "[8]", "result": "75.7% (active)"}, {"measurement": "viability decrease (inhibition)", "setting": "[9]", "result": "65.2% (active)"}, {"measurement": "viability decrease (inhibition)", "setting": "[10]", "result": "32.3% (inactive)"}, {"measurement": "red/green cell ratio (normalised)", "setting": "[11]", "result": "0.79 (inactive)"}, {"measurement": "normalised cell number", "setting": "[11]; [15]", "result": 1.18}, {"measurement": "normalised cell number", "setting": "[11]; [16]", "result": 0.92}, {"measurement": "fold change", "setting": "[12]; [17]", "result": "0.99 (inactive) and 0.916 (inactive)"}, {"measurement": "fold change", "setting": "[12]; [18]", "result": "1.08 and 5.69"}, {"measurement": "cell count", "setting": "[12]; [19]", "result": "8030 and 11400"}, {"measurement": "cell count", "setting": "[12]; [20]", "result": "8110 and 12500"}, {"measurement": "z-score", "setting": "[13]; [21]", "result": "0.475 (inactive)"}, {"measurement": "z-score", "setting": "[13]; [22]", "result": -0.0131}, {"measurement": "remaining NAD", "setting": "[14]", "result": "10 nM (inactive)"}]}
{"smiles": "CC[N+](CC)(CC(=O)Nc1c(C)cccc1C)Cc1ccccc1", "values": [{"measurement": "parasite load remaining", "setting": "[2]", "result": "117% (inactive) and 51.1% (inactive)"}, {"measurement": "viability", "setting": "[2]", "result": "146% and 98%"}, {"measurement": "nuclear beta-catenin stimulation", "setting": "[3]; at 10 µM", "result": "-0.3% (inactive)"}, {"measurement": "nuclear beta-catenin stimulation", "setting": "[3]; stimulation, at 2 µM", "result": 6.8, "unit": "%"}, {"measurement": "insulin secretion stimulation", "setting": "[4]", "result": "-0.4% (inactive)"}, {"measurement": "viability decrease", "setting": "[5]", "result": "-6.6% (inactive)"}, {"measurement": "tube area decrease", "setting": "[6]", "result": "-5.6% (inactive)"}, {"measurement": "GLP1 secretion stimulation", "setting": "[7]", "result": "1.3% (inactive)"}, {"measurement": "inhibition of viability", "setting": "[8]", "result": "-21.2% (inactive)"}, {"measurement": "viability decrease (inhibition)", "setting": "[9]", "result": "14.9% (inactive)"}, {"measurement": "viability decrease (inhibition)", "setting": "[10]", "result": "-2.15% (inactive)"}, {"measurement": "red/green cell ratio (normalised)", "setting": "[11]", "result": "1.59 (inactive)"}, {"measurement": "normalised cell number", "setting": "[11]; [15]", "result": 1.01}, {"measurement": "normalised cell number", "setting": "[11]; [16]", "result": 1.61}, {"measurement": "fold change", "setting": "[12]; [17]", "result": "0.914 (inactive) and 0.932 (inactive)"}, {"measurement": "fold change", "setting": "[12]; [18]", "result": "0.77 and 5.58"}, {"measurement": "cell count", "setting": "[12]; [19]", "result": "8020 and 13200"}, {"measurement": "cell count", "setting": "[12]; [20]", "result": "8770 and 14200"}, {"measurement": "z-score", "setting": "[13]; [21]", "result": "-0.589 (inactive)"}, {"measurement": "z-score", "setting": "[13]; [22]", "result": -0.906}, {"measurement": "remaining NAD", "setting": "[14]", "result": "10 nM (inactive)"}]}
{"smiles": "CCOc1ccc2nc(S(N)(=O)=O)sc2c1", "values": [{"measurement": "parasite load remaining", "setting": "[2]", "result": "32.3% (inactive) and 52.3% (inactive)"}, {"measurement": "viability", "setting": "[2]", "result": "171% and 98.2%"}, {"measurement": "nuclear beta-catenin stimulation", "setting": "[3]; at 10 µM", "result": "1.3% (inactive)"}, {"measurement": "nuclear beta-catenin stimulation", "setting": "[3]; stimulation, at 2 µM", "result": 0.1, "unit": "%"}, {"measurement": "insulin secretion stimulation", "setting": "[4]", "result": "-2.2% (inactive)"}, {"measurement": "viability decrease", "setting": "[5]", "result": "16.7% (inactive)"}, {"measurement": "tube area decrease", "setting": "[6]", "result": "20.8% (inactive)"}, {"measurement": "GLP1 secretion stimulation", "setting": "[7]", "result": "2.1% (inactive)"}, {"measurement": "inhibition of viability", "setting": "[8]", "result": "-30% (inactive)"}, {"measurement": "viability decrease (inhibition)", "setting": "[9]", "result": "85.7% (active)"}, {"measurement": "viability decrease (inhibition)", "setting": "[10]", "result": "7.15% (inactive)"}, {"measurement": "red/green cell ratio (normalised)", "setting": "[11]", "result": "0.96 (inactive)"}, {"measurement": "normalised cell number", "setting": "[11]; [15]", "result": 0.89}, {"measurement": "normalised cell number", "setting": "[11]; [16]", "result": 0.86}, {"measurement": "fold change", "setting": "[12]; [17]", "result": "0.841 (inactive) and 0.925 (inactive)"}, {"measurement": "fold change", "setting": "[12]; [18]", "result": "3.81 and 2.83"}, {"measurement": "cell count", "setting": "[12]; [19]", "result": "10500 and 10700"}, {"measurement": "cell count", "setting": "[12]; [20]", "result": "12500 and 11500"}, {"measurement": "z-score", "setting": "[13]; [21]", "result": "-0.477 (inactive)"}, {"measurement": "z-score", "setting": "[13]; [22]", "result": 0.458}, {"measurement": "remaining NAD", "setting": "[14]", "result": "10 nM (inactive)"}]}
